PubChem BioAssay
The source made the active and inactive calls.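 Rule for the calls, unless noted: active = NADPH fluorescence slope more negative than the mean of all samples by about 3 SD, 99.7% confidence; inactive = the rest.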

Columns and labels:
[1] = endothelial E-selectin expression blockers – imaging, HUVEC, immunofluorescence, MLSMR starter and 10KST1 sets, primary screen (AID 487;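 active = visually confirmed hit in the image check and inhibition above 20%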;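 for inhibition: signal is fraction of cell area covered by stained E-selectin grains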;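 for nuclei count: 100% = median nuclei count of all wells on the same plate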); details: HUVEC TNFalpha-induced E-selectin immunofluorescence imaging, at 2 µM; inhibition: stronger effect = higher value; nuclei count: measured here: cell number, toxicity
[2] = Primary imaging screen for DUSP6 inhibitors that restore phospho-Erk in transfected HeLa cells, chemical complementation (AID 609;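 active = compounds giving at least 50% inhibition in the cell-based MKP-3 phosphatase rescue imaging test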;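 for inhibition: phospho-Erk level distribution per well compared with pooled transfected vehicle control wells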); details: HeLa MKP-3 transfected, phospho-Erk imaging KS statistic, at 10 µM, cells stimulated with TPA for 15 min
[3] = target: Dual specificity protein phosphatase 6 (Homo sapiens) (UniProt Q16828); experiment: as above; details: HeLa MKP-3 transfected, phospho-Erk imaging KS statistic; at 10 µM; stronger effect = higher value; cells stimulated with TPA for 15 min
[4] = target: Voltage-gated potassium channel subunit beta-2 (Rattus norvegicus) (UniProt P62483); experiment: inhibitors of rat Kvbeta2 reductase activity – biochemical, NADPH fluorescence, primary screen (AID 622;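 active = fluorescence slope higher than the sample average by over 3 SD, cut at about -0.22 in these data, passing the limit was not always enough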;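 note: slope of raw intensity against log time taken from 70 to 1610 s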); details: recombinant KvBeta, 4-cyanobenzaldehyde reduction, at 10 µM, stronger effect = higher value
[5] = target: Voltage-gated potassium channel subunit beta-2 (Rattus norvegicus) (UniProt P62483); experiment: enhancers of rat Kvbeta2 NADPH turnover – biochemical, NADPH fluorescence, primary screen (AID 623); details: Recombinant KvBeta, NADPH fluorescence decrease slope, 10 min; at 10 µM; stronger effect = lower value;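 note: fluorescence intensity change per second fitted from 20 to 320 s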
[6] = target: Muscarinic acetylcholine receptor M4 (Homo sapiens) (UniProt P08173); experiment: M4-linked GIRK flux change, two-sided – cell-based, HEK293 M4/GIRK, thallium flux, BTC-AM, M4 allosteric agonist project, primary screen (AID 625;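 active = fluorescence slope after compound addition differing from the mean of all tested samples at 99.7% confidence, mostly higher but some lower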;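 note: thallium influx through GIRK channels coupled to M4 in HEK293 cells with BTC-AM dye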); details: at 10 µM, actives lie on both sides
[7] = inhibitors of larval lipid processing in zebrafish, primary screen, whole organism, PED6 fluorescence, gall bladder and intestine (AID 686;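 active = a full or partial loss of lipid-probe fluorescence in the fish gall bladder, intestine or both, judged by eye; inactive = no fluorescence loss, or compound toxic to the fish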;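 note: larvae 5 to 7 days old with five fish per well; signal comes from phospholipase A2 cleavage of quenched PED6 carried via bile; overnight exposure to compound and PED6 before scoring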); details: Zebrafish larvae PED6 lipid processing, fluorescence scoring; screened at 20 µM (by protocol)
[8] = loss of swimming-algae plug formation – whole organism, Chlamydomonas reinhardtii, WT vs cilia-less mutant, absorbance, 96-well, primary screen (AID 463189;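 active = inhibition at or above 50% relative to wild type and mutant plate controls; inactive = inhibition below 50%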;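 note: 0% = wild type cc124 cells in DMSO and 100% = ciliumless bld1 mutant cells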); details: Chlamydomonas reinhardtii gravitaxis, OD600 absorbance, 2 days; at 10 µM; stronger effect = higher value
[9] = target: Alpha-2C adrenergic receptor (Homo sapiens) (UniProt P18825); experiment: compounds altering alpha2C-coupled GIRK flux – cell-based, HEK293 alpha2C/GIRK1/2, thallium flux, primary screen (AID 624;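 active = fluorescence slope after compound addition differing from the mean of all screened samples at 99.7% confidence, in either direction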;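 note: slope of fluorescence ratio to pre-addition baseline per second over 15 to 24 s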); details: thallium flux BTC fluorescence, at 10 µM, actives lie on both sides
[10] = blockers of RIG-like receptor reporter activation – cell-based, Sendai virus stimulus, luciferase, 10K MLSCN set, TLR/RLR signaling modifier project, primary screen (AID 602276;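 active = inhibition at or above 50% at 10 µM; inactive = inhibition below 50%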;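 note: firefly luciferase from ISG56 promoter only with Renilla not read in this screen; 0% = Sendai virus plus DMSO and 100% = medium plus DMSO without virus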); details: HEK293 RL24 IRF3 luciferase reporter, at 10 µM, stronger effect = higher value
[11] = TLR3 IRF3 reporter activation blockers – cell-based, poly I:C stimulus, luciferase, 10K MLSCN set, primary screen (AID 602277;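 active = inhibition of the reporter signal at or above 50%; inactive = inhibition below 50%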); details: HEK293-TLR3 RL24 IRF3 luciferase reporter, at 10 µM, stronger effect = higher value
[12] = reduction of polyQ htt aggregates in cells – imaging, exon1htt(103Q)mCFP cells, high-content imaging, primary screen (AID 483;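 active = visual image review flags a hit and inhibition of aggregation exceeds 20%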;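 note: compound exposure lasted 3 days before fixation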;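 for nuclei count: percent of the per-plate median nuclei count of sample wells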); details: exon1htt(103Q)mCFP cell line, aggregate imaging, at 2 µM; inhibition of aggregation: stronger effect = higher value; nuclei count: measured here: cell count, toxicity
[13] = measured here: cell density z-score
[14] = measured here: nuclear c-Myc green intensity z-score
[15] = measured here: nuclear pErk red intensity z-score, stronger effect = higher value

Voltage-gated potassium channel subunit beta-2 (Rattus norvegicus), sequence (P62483 whole entry, looked up): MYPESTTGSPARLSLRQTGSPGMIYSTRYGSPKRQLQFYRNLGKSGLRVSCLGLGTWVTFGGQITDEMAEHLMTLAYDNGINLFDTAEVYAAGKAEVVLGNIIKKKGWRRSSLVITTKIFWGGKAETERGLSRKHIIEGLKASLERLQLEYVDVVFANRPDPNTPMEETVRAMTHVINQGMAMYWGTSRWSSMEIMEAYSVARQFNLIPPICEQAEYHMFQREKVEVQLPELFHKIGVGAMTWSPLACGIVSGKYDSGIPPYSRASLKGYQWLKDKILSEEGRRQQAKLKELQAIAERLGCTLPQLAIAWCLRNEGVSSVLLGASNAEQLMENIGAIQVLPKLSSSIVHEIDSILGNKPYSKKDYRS
Alpha-2C adrenergic receptor (Homo sapiens), sequence (P18825 whole entry, looked up): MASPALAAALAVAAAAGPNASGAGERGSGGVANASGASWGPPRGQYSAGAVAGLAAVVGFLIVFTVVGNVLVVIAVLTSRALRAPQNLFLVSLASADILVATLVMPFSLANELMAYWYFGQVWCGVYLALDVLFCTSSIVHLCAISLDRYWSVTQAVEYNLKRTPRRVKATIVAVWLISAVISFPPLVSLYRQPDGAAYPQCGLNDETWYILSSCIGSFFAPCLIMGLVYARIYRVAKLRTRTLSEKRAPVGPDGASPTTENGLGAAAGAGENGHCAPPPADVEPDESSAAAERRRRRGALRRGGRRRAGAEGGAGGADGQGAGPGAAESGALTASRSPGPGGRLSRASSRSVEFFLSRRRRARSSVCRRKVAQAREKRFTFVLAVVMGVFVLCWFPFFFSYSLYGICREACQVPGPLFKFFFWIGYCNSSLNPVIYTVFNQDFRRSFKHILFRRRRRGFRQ
Muscarinic acetylcholine receptor M4 (Homo sapiens), sequence (P08173 whole entry, looked up): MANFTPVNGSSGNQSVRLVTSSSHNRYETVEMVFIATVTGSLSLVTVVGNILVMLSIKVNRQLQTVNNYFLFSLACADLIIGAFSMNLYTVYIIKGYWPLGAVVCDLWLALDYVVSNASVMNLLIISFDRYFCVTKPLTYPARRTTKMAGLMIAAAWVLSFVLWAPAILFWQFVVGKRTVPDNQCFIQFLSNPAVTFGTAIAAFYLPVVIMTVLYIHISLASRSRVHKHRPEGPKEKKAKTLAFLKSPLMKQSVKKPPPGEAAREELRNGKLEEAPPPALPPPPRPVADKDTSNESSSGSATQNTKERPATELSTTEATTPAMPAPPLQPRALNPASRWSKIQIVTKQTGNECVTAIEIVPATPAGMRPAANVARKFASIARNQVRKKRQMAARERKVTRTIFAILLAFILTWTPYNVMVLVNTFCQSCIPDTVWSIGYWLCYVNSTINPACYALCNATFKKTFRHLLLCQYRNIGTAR
Dual specificity protein phosphatase 6 (Homo sapiens), sequence (Q16828 whole entry, looked up): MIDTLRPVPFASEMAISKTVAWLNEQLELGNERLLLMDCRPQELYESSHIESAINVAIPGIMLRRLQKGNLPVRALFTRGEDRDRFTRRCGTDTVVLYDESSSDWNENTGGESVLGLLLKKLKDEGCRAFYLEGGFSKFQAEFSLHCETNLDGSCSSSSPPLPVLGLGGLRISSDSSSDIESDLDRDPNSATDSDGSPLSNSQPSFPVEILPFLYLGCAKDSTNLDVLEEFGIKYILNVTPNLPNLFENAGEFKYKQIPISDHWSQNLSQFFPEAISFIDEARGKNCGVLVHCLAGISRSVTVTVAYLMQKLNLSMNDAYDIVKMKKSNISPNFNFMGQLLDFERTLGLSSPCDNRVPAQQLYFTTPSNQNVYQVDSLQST

Structure (SMILES)	inhibition [1]	nuclei count [1]	z-score [2, 13]	z-score [2, 14]	z-score [2, 15]	inhibition [3]	fluorescence slope [4]	NADPH fluorescence slope [5]	fluorescence slope [6]	outcome [7]	inhibition [8]	slope [9]	inhibition [10]	inhibition [11]	inhibition of aggregation [12]	nuclei count [12]
CCCOc1ccc(Cl)cc1CN1CCOCC1	-21.7% (inactive)	67.6%	0.154	-1.58	-0.239	20.8% (inactive)	-0.499 (inactive)	-3e-05 (inactive)	0.0115 (inactive)	inactive	32.2% (inactive)	–	–	–	–	–
COc1cccc(N2CCN(c3ncnc4c3[nH]c3ccccc34)CC2C)c1 (centres undefined)	72.8% (inactive)	102%	-0.905	-0.691	2.95	-7.93% (inactive)	-0.41 (inactive)	-8e-06 (inactive)	0.00483 (inactive)	inactive	57% (active)	–	–	–	–	–
CCCOc1cccc(CN2CCCCC2c2cccnc2)c1 (centres undefined)	-33.4% (inactive)	153%	0.13	0.714	-0.468	5.57% (inactive)	-0.369 (inactive)	1.8e-06 (inactive)	0.00674 (inactive)	inactive	-12.9% (inactive)	–	–	–	–	–
COc1ccc(OC)c(C2=NOC(C(=O)Nc3c(C)n(C)n(-c4ccccc4)c3=O)C2)c1 (centres undefined)	–	–	–	–	–	–	-0.546 (inactive)	-2.8e-05 (inactive)	–	–	–	0.0073 (inactive)	-3.88% (inactive)	17.6% (inactive)	–	–
CCOC(=O)C1CCCN(c2cc(=O)n(Cc3ccc(F)cc3)c(=O)[nH]2)C1 (centres undefined)	–	–	–	–	–	–	-0.387 (inactive)	-1.6e-05 (inactive)	0.0077 (inactive)	–	–	–	11.9% (inactive)	19.7% (inactive)	–	–
CCCNCC(O)COc1ccccc1C(=O)CCc1ccccc1 (centres undefined)	-137% (inactive)	129%	-0.576	0.234	0.603	-4.44% (inactive)	-0.521 (inactive)	-4.9e-05 (inactive)	–	–	–	0.00393 (inactive)	9.47% (inactive)	42.6% (inactive)	–	–
CN1[C@@H]2CC(OC(=O)[C@H](CO)c3ccccc3)C[C@H]1[C@@H]1O[C@@H]12 (some centres undefined)	-56.4% (inactive)	129%	0.18	-0.245	-0.715	15.3% (inactive)	-0.461 (inactive)	-3e-05 (inactive)	–	–	–	0.00551 (inactive)	2.34% (inactive)	25.9% (inactive)	–	–
CC1(C)CC(=O)C=C(N=CC2=C(O)CC(C)(C)CC2=O)C1	-39.1% (inactive)	174%	-0.899	1.02	0.848	9.39% (inactive)	-0.363 (inactive)	-4.6e-05 (inactive)	0.00557 (inactive)	inactive	8.63% (inactive)	–	–	–	–	–
O=C(CN(Cc1ccco1)C(=O)CNS(=O)(=O)c1ccc(Cl)cc1)NCc1ccc(F)cc1	-185% (inactive)	159%	–	–	–	–	-0.567 (inactive)	-6.4e-06 (inactive)	0.00551 (inactive)	–	–	–	22.1% (inactive)	27.5% (inactive)	-10.4% (inactive)	97.5%
CCOc1ccc2[nH]c(C)cc(=O)c2c1	–	–	–	–	–	–	-0.554 (inactive)	1.5e-05 (inactive)	–	–	–	0.00617 (inactive)	-6.31% (inactive)	16% (inactive)	–	–
CCCCOc1ccccc1P(=O)(O)CP(=O)(c1ccccc1)c1ccccc1	-205% (inactive)	192%	-0.204	-0.49	0.473	-5.89% (inactive)	-0.436 (inactive)	-3e-05 (inactive)	0.00473 (inactive)	inactive	2.4% (inactive)	–	–	–	–	–
CCCN1Cc2cccc(C(=O)NCc3cccs3)c2C1=O	–	–	–	–	–	–	-0.393 (inactive)	-4e-05 (inactive)	–	inactive	–	0.00508 (inactive)	3.53% (inactive)	2.96% (inactive)	–	–
CCCNC(=O)C1CN(S(=O)(=O)c2ccccc2)CCN1S(=O)(=O)c1ccccc1 (centres undefined)	–	–	–	–	–	–	-0.512 (inactive)	-3.4e-05 (inactive)	–	–	–	0.00614 (inactive)	9.56% (inactive)	19% (inactive)	–	–
CC(=O)Oc1oc(-c2ccccc2)nc1/C=N/c1ccccn1	-20.4% (inactive)	147%	-0.443	1.34	0.905	7.48% (inactive)	-0.383 (inactive)	-5.8e-05 (inactive)	0.00577 (inactive)	inactive	-3.91% (inactive)	–	–	–	–	–
CC(C)CCNC(=O)NC(=O)CSc1nnc(COc2ccccc2Cl)o1	-53.1% (inactive)	126%	–	–	–	–	-0.513 (inactive)	-7.7e-06 (inactive)	0.00525 (inactive)	–	–	–	9.99% (inactive)	21% (inactive)	13.9% (inactive)	98.5%
CC1(C)CC(=O)C(C=N)=C(O)C1	-29.4% (inactive)	169%	-0.419	-0.908	0.177	-3.98% (inactive)	-0.384 (inactive)	-3.8e-05 (inactive)	0.00587 (inactive)	inactive	3.24% (inactive)	–	–	–	–	–
Clc1ccc2nc(N3CCNCC3)nc(-c3ccccc3)c2c1	14.5% (inactive)	144%	0.81	-0.0975	1.71	7.48% (inactive)	-0.23 (inactive)	-6.4e-06 (inactive)	0.00627 (inactive)	inactive	151% (active)	–	–	–	–	–
